From PubChem BioAssay AID2685 (National Center for Advancing Translational Sciences (NCATS), 2010)
About 2,100 (0.66%) of roughly 320,000 compounds were called active. Roughly 53% stayed inconclusive and do not appear here. This is one part of a sample in which actives are shown more often than they occur. Calls follow the shape of the dose curve; as a rule, active = well fitted inhibition curve with a large enough effect in the signal ratio, with a control signal flat (not every such curve was filed as active); inconclusive = small, poorly fitted or top-dose-only effect, or effect the other way, or a change in a side signal; inactive = flat fitted curve, though single readings scatter; the % refers to the signal ratio.

test: qHTS Assay for Lipid Storage Modulators in Drosophila S3 Cells; settings: BODIPY lipid droplet fluorescence, 18-24 h, cells fed with added oleic acid; cell number change: measured here: cell count max response; series mostly up to 46.1 µM;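 as to cell number change: cells counted by Cell Tracker Red CMTPX staining in the red channel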
How it was run: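 Drosophila S3 cells got compounds at several concentrations plus oleic acid (400 uM solution). Laser-scanning cytometry with 488 nm excitation read lipid droplets at 500-530 nm and cells at 575-640 nm. Percent activity was relative to 20 uM Triacsin C.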
Potency is read from the fitted curve at half-maximal effect.

| Structure (SMILES) | Potency | cell number change [%] |
| --- | --- | --- |
| COc1ccc(-c2nc(C(=O)NCC3CCCO3)cc3c2[nH]c2ccccc23)cc1 (configuration not stated) | inactive | -11.3 |
| CCCOc1ccc(N2C(=O)CC(N3CCOCC3)C2=O)cc1 (configuration not stated) | inactive | 5.36 |
| Cc1cc(NC(=O)CSCC(=O)Nc2nc3ccc(F)cc3s2)no1 | 11.6 µM (active) | 9.73 |
| CCOC(=O)Nc1ccc(S(=O)(=O)N2CCC(C)CC2)cc1 | inactive | 5.9 |
| CC1CN(Cc2cc(=O)oc3cc(O)c(Cl)cc23)CC(C)O1 (configuration not stated) | 1.64 µM (active) | -11.3 |
| CCn1c(C)[n+](CC)c2ccc(C(=O)N(C)c3ccccc3)cc21 | inactive | 19.5 |
| COc1ccc(S(=O)(=O)N2CCN(c3nc4ccccc4nc3-n3nc(C)cc3C)CC2)cc1 | inactive | -0.676 |
| CC(NC(=O)C12CC3CC(CC(C3)C1)C2)C(=O)N/N=C/C1=C(N2CCOCC2)C(=C\c2cccc([N+](=O)[O-])c2)/CC1 (configuration not stated) | 13 µM (active) | 4.98 |
| COc1cc(C(=O)OCC(=O)Nc2cccc(S(=O)(=O)N3CCOCC3)c2)ccc1OCC(C)C | inactive | 0.792 |
| Cc1nc(CN2CCCC2=NC#N)n(-c2ccccc2)n1 | inactive | 7.55 |
| Cc1ccc(OCCOC(=O)c2cc(S(=O)(=O)N3CCCCC3)ccc2N2CCOCC2)cc1 | 5.17 µM (active) | -27 |
| COc1ccc(C(=O)Nc2ccccc2N2CCOCC2)cc1Br | inactive | -0.289 |
| CCCS(=O)(=O)C/C(N)=N/OC(=O)c1ccccc1Cl | inactive | -2.12 |
| CN(C(=O)CCN1C(=O)/C(=C/c2ccccc2)SC1=S)C1CCS(=O)(=O)C1 (configuration not stated) | inactive | 10.8 |
| CC(=O)NCCc1ccc(S(=O)(=O)Nc2ccc(C)c(S(=O)(=O)N3CCOCC3)c2)cc1 | inactive | -24.8 |
| Cc1ccccc1S(=O)(=O)Cc1ccc(C(=O)NCCCN2CCCC2)o1 | inactive | 13.9 |
| Cc1cc(C(=O)N/N=C/c2ccc(-c3cccc(Cl)c3Cl)o2)n[nH]1 | inactive | -7.33 |
| COc1ccc(CN(CC(=O)NCc2ccc(F)cc2)C(=O)CCC(=O)Nc2cc(C)ccn2)cc1 | 23.1 µM (active) | 6.52 |
| O=C(c1ccc(CS(=O)c2cccc(Cl)c2)o1)N1CCN(c2ccccn2)CC1 (configuration not stated) | 18.4 µM (active) | -26.2 |
| Cc1cc(C(=O)Nc2ccc3c(c2)OCCO3)ccc1[N+](=O)[O-] | inactive | 0.293 |
| COc1ccc(S(=O)(=O)N2CCc3ccccc3C2)cc1 | inactive | 4.92 |
| Cc1nnnn1/C(=C\c1ccccc1)C(=O)OCC(=O)N1CC2(C)CC1CC(C)(C)C2 (configuration not stated) | 1.84 µM (active) | -4.4 |
| O=C1CCCN1c1ccc(C(=O)N(Cc2nnc(-c3ccccc3Cl)o2)C2CC2)cc1 | inactive | -25.6 |

| Structure (SMILES) | Potency | cell number change [%] |
| --- | --- | --- |
| COCCCNc1nc(-c2ccc(Cl)cc2)nc2ccccc12 | inactive |  |
| CC1(C)CC(=O)C=C(NCCc2ccc(S(N)(=O)=O)cc2)C1 | 29.1 µM (active) | 7.43 |
| O=C(C1CCN(S(=O)(=O)c2cnc[nH]2)CC1)N1CCN(Cc2ccc3c(c2)OCO3)CC1 | 5.8 µM (active) | 1.49 |
| Cc1cc(C(c2nnnn2Cc2ccccc2)N2CCOCC2)c(C)n1-c1ccc2c(c1)OCO2 (configuration not stated) | inactive | -6.63 |
| O=C1COc2ccc(C(=O)CSc3ccccc3C(=O)O)cc2N1 | inactive | 8.27 |
| CCOC(=O)C1=C(C)NC2=C(C(=O)c3ccccc32)C1c1ccc([N+](=O)[O-])o1 (configuration not stated) | inactive | 12.6 |
| O=C(Nc1cccc(F)c1)NC1CCCCC1 | inactive | -7.64 |
| Cc1cc(C)n2c(SCC(C)C)nnc2n1 | inactive | -0.577 |
| CN(Cc1c(F)cccc1Cl)S(=O)(=O)c1cccs1 | 5.8 µM (active) | -15.8 |
| CCCN1C(=O)C2C(C(=O)Nc3cccc(OC)c3)C3C=CC2(O3)C1C(=O)NC1CCCCC1 (configuration not stated) | inactive | 1.47 |
| CCCCCn1cnnc1SCC(=O)c1ccc2c(c1)OCO2 | inactive | -4.15 |
| CCOC(=O)c1cnc2c(C)c(-c3ccccc3)[nH]n2c1=O | inactive | 6.05 |
| CC(c1ccccc1)C1C(C#N)=C(N)OC2=C1C(=O)CC(C)(C)C2 (configuration not stated) | inactive |  |
| O=C(N=C1SC2CS(=O)(=O)CC2N1CCc1ccccc1)C1CCCCC1 (configuration not stated) | inactive |  |
| Cc1ccc(-n2c(C)cc(C(=O)CN3CCOCC3)c2C)cc1C | inactive | -2.77 |
| CCOC(=O)N1CCN(S(=O)(=O)N2CCCC(C(=O)NCCc3ccc(OCC)c(OCC)c3)C2)CC1 (configuration not stated) | 4.61 µM (active) |  |
| COc1ccccc1C(=O)Nc1ccc2[nH]ncc2c1 | inactive | 0.824 |
| CCOC(=O)N1CCN(S(=O)(=O)c2ccc(C)c(C)c2)CC1 | inactive |  |
| NC(=NCCc1ccccc1)NS(=O)(=O)c1ccccc1 | inactive | 16.5 |
| O=C(CSc1nnc(-c2cccnc2)n1CCN1CCCCC1)Nc1cccc(Cl)c1 | inactive | 11.7 |
| CCCCn1c(-c2ccc(C(C)(C)C)cc2)nc2cc3[nH]c(=O)c(C(C)C)nc3cc21 | inactive | -12.9 |
| CNC(=O)C(=O)Nc1cc2c3c(c1)CCC(=O)N3CCC2 | inactive | -5.6 |
| COc1ccc(OC)c(NC(=O)CCCNC(=O)Cn2cnc3sc(C)c(C)c3c2=O)c1 | 3.66 µM (active) | 10.8 |

| Structure (SMILES) | Potency | cell number change [%] |
| --- | --- | --- |
| O=C(OCc1ccc(F)cc1)c1cc(=O)c2ccccc2o1 | inactive | 11.3 |
| COc1ccc(Cc2nc3ccc(C(=O)NC(C)c4cn(C)nc4C)cc3o2)cc1 (configuration not stated) | inactive | -22.9 |
| NS(=O)(=O)c1cc2c(cc1Cl)NC(c1ccccc1OCC(=O)O)NS2(=O)=O (configuration not stated) | inactive | -10.4 |
| CCc1ccc(N(CC(=O)O)S(=O)(=O)c2c(C)noc2C)cc1 | inactive | 7.92 |
| O=C(CSc1nnc(-c2ccc(F)cc2)o1)NC1CCCCC1 | inactive | 12 |
| Clc1ccc2c(N/N=C/c3cccnc3)ccnc2c1 | inactive |  |
| O=C(OC1CCOC1=O)c1cc(-c2cccc(Br)c2)nc2ccccc12 (configuration not stated) | inactive | 21.7 |
| CCCCOC(=O)Nc1nnc(COc2ccccc2)s1 | inactive | -19.4 |
| O=C1Nc2ccc(Br)cc2C12NNc1ccccc1O2 (configuration not stated) | 23.1 µM (active) |  |
| O=S(=O)(c1ccccc1)N1CCN(S(=O)(=O)c2ccc(F)cc2)CC1 | inactive | -2.92 |
| CC1CN(C(=O)CN2C(=O)c3ccccc3C2=O)CC(C)O1 (configuration not stated) | 23.1 µM (active) | -24.9 |
| CCc1nc2nc(C)c(NS(=O)(=O)c3ccc(C4CCCCC4)cc3)c(=O)n2[nH]1 | inactive |  |
| Cc1onc(-c2ccccc2)c1C(=O)Nc1ccncc1 | inactive | 12.5 |
| CCc1ccc(/C=C2\SC(=S)N(CCC(=O)NC3=NCCS3)C2=O)cc1 | inactive |  |
| COc1ccccc1NC(=O)C(C/C=C(/C)Cl)C(C)=O (configuration not stated) | inactive | 12.3 |
| CCOc1ccc(NC(=O)[C@@H](NC(=O)c2ccco2)C(C)C)cc1 | inactive | 4.17 |
| O=C(CCN1C(=O)/C(=C/c2ccccc2)SC1=S)Nc1ccccn1 | inactive | -0.917 |
| CC1CCCCC1NC(=O)CN1C(=O)COc2ccccc21 (configuration not stated) | inactive | -0.697 |
| CN=C1S/C(=C\c2ccc(O)c(Br)c2)C(=O)N1C | inactive | -7.22 |
| O=C(Nc1ccccc1N1CCOCC1)c1ccc([N+](=O)[O-])o1 | inactive | -0.54 |
| CCOc1ncccc1C(=O)N(CC)CC(=O)NCc1ccc(F)cc1 | 3.66 µM (active) | 4.96 |
| Cc1cccc2c(C(=O)O)c3c(nc12)CCCCC3 | 18.4 µM (active) | -17 |
| CCCC(C(=O)NCCC(C)C)N(Cc1ccc(OC)cc1)C(=O)c1snc(C(N)=O)c1N (configuration not stated) | inactive | -7.72 |

| Structure (SMILES) | Potency | cell number change [%] |
| --- | --- | --- |
| CNc1cc([N+](=O)[O-])ccc1N/C=C/C(=O)c1cccs1 | inactive | -14.6 |
| C/C(=N/Nc1ccc([N+](=O)[O-])cc1)c1c[nH]c2ccccc12 | 4.11 µM (active) | -24.9 |
| COc1ccc(S(=O)(=O)Oc2ccc(C(=S)N3CCOCC3)cc2OC)cc1 | inactive | -13.8 |
| CCOC(=O)C1CCN(C(=O)c2cc(COc3ccc(OC)c4ccccc34)on2)CC1 | inactive | 0.306 |
| O=C(N=C1N=C2C=CC=CN2Cc2ccccc21)c1ccc(S(=O)(=O)N2CCCC2)cc1 | inactive | 13.8 |
| CC1CCCCC1NC(=O)c1ccc(S(=O)(=O)N2CCCC2)cc1 (configuration not stated) | inactive | 25.1 |
| CCOC(=O)c1sc2nc(C)nc(SCC(=O)N(CC)C3CCS(=O)(=O)C3)c2c1C (configuration not stated) | inactive | -1.32 |
| Cc1cccc(N(CC(=O)Nc2ccccc2F)S(C)(=O)=O)c1 | 6.51 µM (active) |  |
| O=C(NCc1ccccc1)c1cc(-c2cccc(O)c2)on1 | inactive | 9.36 |
| Cn1c(Cn2c3ccccc3c3ccccc32)n[nH]c1=S | inactive | -6.36 |
| Cc1nnsc1C(=O)N1CCN(c2ccc(F)cc2)CC1 | inactive | 6.97 |
| COc1ccc(CN(Cc2ccc(OC)cc2)S(=O)(=O)c2ccc(-n3cnnn3)c(C)c2)cc1 | inactive | -0.43 |
| CCOC(=O)c1c(NC(=O)CSc2nnc(C)s2)sc2c1CCCCC2 | inactive | -12.5 |
| CCCCn1nc2cc(C(=O)N[C@H](C)C3CCCCC3)ccc2c1OCC | inactive | -12 |
| CCOc1ccc(CO/N=C/c2c(C)[nH]c(=O)[nH]c2=O)cc1 | inactive | 3.8 |
| CCOC(=O)c1c(SCC(=O)Nc2nc(C)cs2)nc(=O)[nH]c1C | 13 µM (active) | 11.9 |
| Cc1ccc(NC(=O)CS(=O)CC(=O)N(CC(=O)NC(C)(C)C)c2cccc(C)c2C)cc1 (configuration not stated) | inactive | 1.3 |
| CC(=O)N1CCN(c2ccc(NC(=O)c3ccco3)cc2)CC1 | inactive | -9.52 |
| COc1ccc(/C=N/NC(=O)Cn2nc([N+](=O)[O-])cc2C)c(OC)c1OC | inactive | 15.6 |
| Cc1ccccc1NC(=O)COC(=O)c1ccc(S(=O)(=O)N2CCCC2)cc1 | inactive | 10.7 |
| CN1CCN(NC(=O)Nc2ccc(F)cc2)CC1 | inactive | 17.8 |
| Cn1cncc1C#Cc1ccc2cc(CCO)oc(=O)c2c1 | 1.3 µM (active) | 17.2 |
